The assay is described as follows: M. tuberculosis growth inhibition, HTS (AID 1259417).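 Note: bacteria grown with compound for 5 days at 37 °C.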 The settings on record: stronger effect = higher value, concentration not given here.
Setting [1] is: M. tuberculosis DsRed fluorescence growth inhibition.
Where [2] appears, read: M. tuberculosis growth inhibition.

Out of some 1,100 compounds screened, about 760 (69%) were called active. The rule behind the calls is not given here. The set was probably picked from earlier hits. Some of the results follow.

Consider `CCOC(=O)CSc1nnc(-c2ccc(Cl)cc2Cl)o1`, for which the inhibition (usually the relative decrease from the control value, in per cent) by setting is: under setting [1], 78.6% (active); under setting [2], 85.5%.
As for `CCN(CC)c1cccc(Oc2nc([N+](=O)[O-])nn2C)c1`, the inhibition reads like this: under setting [1], 96.8% (active); under setting [2], 95.7%.
Consider `CC(Nc1nc(N2CCCCC2)nc2ccccc12)c1ccccc1` (stereo not drawn), for which the inhibition under setting [1] was 98.6% (active) and the inhibition under setting [2] was 98.9%.
For `CCCCn1c(O)c(/C=C2\C=CC=N2)c(=O)[nH]c1=O` the same measures were 58.2% (active) and 89.6%.
With `COc1ccc(SN=C2C(C)=CC(=O)C=C2C)cc1`, the inhibition by setting is: under setting [1], 5.38% (inactive); under setting [2], 20%.
Turning to `Cc1ccc(C2CC(C(F)(F)F)n3nc(C(=O)NCc4ccco4)cc3N2)cc1` (stereo not drawn), the inhibition is 80% (active) under setting [1] and 76.1% under setting [2].
In the case of `CSc1nc2nc3c(c(=O)n2[nH]1)CCCC3`, the inhibition runs as follows: under setting [1], 23.8% (active); under setting [2], 41.7%.
In the case of `CCc1ccc(/C=C/C(=O)C2C(=O)c3ccccc3C2=O)cc1`, the inhibition by setting is: under setting [1], 100% (active); under setting [2], 99.5%.
As to `CN1CCC(O)(c2cccs2)C(C(=O)c2cccs2)C1` (stereo not drawn), the inhibition was 100% (active) under setting [1] and 98.7% under setting [2].
For `CNc1nc(N2CCc3ccccc32)ncc1F`, the inhibition is, setting by setting: under setting [1], 100% (active); under setting [2], 99.7%.
As for `Clc1ccc(Nc2nc(-c3ccccn3)cs2)nc1`, the inhibition by setting is: under setting [1], 101% (active); under setting [2], 101%.
As to `CC1CCN(c2ccc(NC(=O)c3ccc([N+](=O)[O-])o3)cc2)CC1`, the inhibition runs as follows: under setting [1], 98.8% (active); under setting [2], 98.7%.
Regarding `Cc1ccc(C(=O)Nc2sc3c(c2C(N)=O)CCC(C(C)(C)C)C3)c(C)c1` (stereo not drawn), the inhibition is, setting by setting: under setting [1], -2.03% (inactive); under setting [2], -11.7%.
Turning to `CCOC(=O)c1c(NC(=O)C2COc3ccccc3O2)sc2c1CC(C)(C)NC2(C)C` (stereo not drawn), the inhibition by setting is: under setting [1], 29.1% (inactive); under setting [2], -2.75%.
Regarding `NC(=O)c1c(NC(=O)c2ccc([N+](=O)[O-])s2)sc2c1CCN(Cc1ccccc1)C2`, the inhibition was 25.9% (inactive) under setting [1] and 2.21% under setting [2].
As to `CSc1nc2ccc(NC(=O)C3CC(=O)N(Cc4ccccc4)C3)cc2s1` (stereo not drawn), the inhibition is 10.7% (inactive) under setting [1] and 22.1% under setting [2].
Regarding `CCc1ccccc1-n1c(=O)oc2ccc(Cl)cc2c1=O`, the inhibition is, setting by setting: under setting [1], 101% (active); under setting [2], 100%.
For `CC(C)CC(=O)NC(c1ccc(Cl)cc1Cl)c1c(O)ccc2ccccc12` (stereo not drawn) the same measures were 5.28% (inactive) and 21%.
For the compound `CCC(C)c1ccc(O)c(NC(=S)NC(=O)c2cccnc2)c1` (stereo not drawn), the inhibition is 99.4% (active) under setting [1] and 99.7% under setting [2].
As for `COC(=O)COc1ccc2c(=O)c(-c3ccccc3OC)coc2c1`, the inhibition is 16.1% (active) under setting [1] and 38.3% under setting [2].
For `CCCCOc1ccc(C(=O)Nc2nnc(-c3ccncc3)o2)cc1` the same measures were 18.1% (active) and 42.4%.
`COC(=O)CSc1ccc(C#N)c(SCC(=O)OC)c1`: the inhibition under setting [1] was -1.74% (active) and the inhibition under setting [2] amounted to 42.7%.
Regarding `Cc1ccc(S/C=C\C(=O)c2ccccc2)cc1`, the inhibition is, setting by setting: under setting [1], 36.8% (active); under setting [2], 37.6%.
Taken in the same sequence, the figures for `CCOC(=O)C(Oc1ccc2oc(C)c(C(=O)OC)c2c1)c1ccccc1` (stereo not drawn) were -0.568% (inactive) and -19.6%.
Turning to `O=C(CCNc1ccc(-c2ccccc2)cc1)c1ccco1`, the inhibition under setting [1] was 34.2% (active) and the inhibition under setting [2] came out at 84.3%.
As for `CCc1ccc(Oc2nc([N+](=O)[O-])nn2C)cc1`, the inhibition is, setting by setting: under setting [1], 98% (active); under setting [2], 95.4%.
Consider `COC(=O)CN1C(c2cccc(Cl)c2)=Nc2ccc(Cl)cc2C1c1ccccc1` (stereo not drawn), for which the inhibition is, setting by setting: under setting [1], 10.1% (active); under setting [2], 40.7%.
As for `Nc1nnc(Sc2ncccc2[N+](=O)[O-])s1`, the inhibition reads like this: under setting [1], 98.8% (active); under setting [2], 98.6%.
For `Cc1cc(OCCn2ccnc2)ccc1Cl`, the inhibition is, setting by setting: under setting [1], 89.5% (active); under setting [2], 90.8%.
`Cc1oc2c(c1C(=O)Nc1cccc3ccccc13)CCCC2`: the inhibition runs as follows: under setting [1], 13.4% (inactive); under setting [2], 21.7%.
With `CCC1CCCCN1C(=O)COC(=O)c1cc2ccccc2cc1O` (stereo not drawn), the inhibition was 37.8% (active) under setting [1] and 89% under setting [2].
In the case of `O=S1(=O)C=C(Sc2nnc(-c3ccccc3)o2)c2ccccc21`, the inhibition under setting [1] is 100% (active) and the inhibition under setting [2] is 101%.
As to `COC(=O)c1ccc(NC(=O)CC23CC4CC(CC(C4)C2)C3)cc1`, the inhibition under setting [1] was 5.38% (inactive) and the inhibition under setting [2] is -0.346%.
Regarding `COC(=O)c1c(NC(=O)c2c(F)c(F)c(F)c(F)c2F)sc2c1CCCCC2`, the inhibition under setting [1] was 97.4% (active) and the inhibition under setting [2] was 93%.
Turning to `CC(C)(C)c1ccc(OCCn2c(N)nc3ccccc32)cc1`, the inhibition is 70.4% (active) under setting [1] and 90.4% under setting [2].
For `CCOC(=O)c1c(NC(=O)c2cccc(OC(C)=O)c2)sc(CC)c1-c1ccccc1`, the inhibition is, setting by setting: under setting [1], 2.11% (inactive); under setting [2], -5.86%.
With `COCCCNC(=O)c1c(NC(=O)c2ccc(C(C)(C)C)cc2)sc2c1CCCC2`, the inhibition was 15.2% (inactive) under setting [1] and -1.37% under setting [2].
For `O=C(C1CCN(c2nnc(-n3cccc3)s2)CC1)N1CCN(c2cccc(C(F)(F)F)c2)CC1` the same measures were 68.1% (active) and 27.8%.
With `CCn1c(Sc2ncnc3ccccc23)nc2ccccc21`, the inhibition runs as follows: under setting [1], 33.7% (active); under setting [2], 57.9%.
For `CCCCOc1cccc(C(=O)Nc2nnc(-c3ccc(C)cc3C)o2)c1` the same measures were 92.2% (active) and 77.5%.
On to `O=C(Nc1nnc(-c2ccc(Cl)cc2)o1)c1ccco1`, for which the inhibition runs as follows: under setting [1], 20% (active); under setting [2], 48.4%.
With `Cc1ccc(NC(=O)COc2ccc(-n3ccnc3)cc2)cc1Cl`, the inhibition was -9.16% (inactive) under setting [1] and -12.4% under setting [2].
As for `COC(=O)C(C)Oc1ccc2c(=O)c(Oc3ccccc3Br)coc2c1` (stereo not drawn), the inhibition is 59.3% (active) under setting [1] and 82.3% under setting [2].
Consider `O=C(NCc1ccc2c(c1)OCO2)c1cnn2c1NC(c1cccs1)CC2C(F)(F)F` (stereo not drawn), for which the inhibition reads like this: under setting [1], 100% (active); under setting [2], 94.1%.

These data come from PubChem BioAssay AID1259417 (TB Discovery Research, Infectious Disease Research Institute, 2018).
